Measurements published in PubChem BioAssay (Tox21).
Results filed as inconclusive are left out. Active and inactive are the calls of the source. Unless noted, calls come from the whole dose curve.

Tests used:
[1] = Nuclear factor erythroid 2-related factor 2/antioxidant responsive element (Nrf2/ARE) small molecule agonists: qHTS cell viability counter screen in human keratinocytes (AID 1919968; active = well fitted curve in the direction sought with a large enough effect in the repeat runs; an effect the other way counts as inactive or inconclusive; note: nearly all actives have a fitted effect of over 55% in size)
In short: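 Cells of the KeratinoSens line were plated at 1,500 per well and left for 5 h before compound transfer from DMSO stocks. After a 23 h incubation (37 C, 5% CO2), CellTiter-Fluor was added. Signal was taken as fluorescence intensity 1 h later.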

[2] = Nuclear factor erythroid 2-related factor 2/antioxidant responsive element (Nrf2/ARE) small molecule agonists: luciferase reporter gene qHTS assay in human keratinocytes (AID 1919969); note: nearly all actives have a fitted effect of over 35% in size
[3] = biological target: Gonadotropin-releasing hormone receptor (Homo sapiens) (UniProt P30968); assay: Human gonadotropin-releasing hormone receptor (GnRHR) small molecule agonists, calcium flux assay in GnRHR-HEK293 cells (AID 1920063); note: nearly all actives have a fitted effect of over 35% in size
Gonadotropin-releasing hormone receptor (Homo sapiens), sequence (P30968 whole entry, looked up): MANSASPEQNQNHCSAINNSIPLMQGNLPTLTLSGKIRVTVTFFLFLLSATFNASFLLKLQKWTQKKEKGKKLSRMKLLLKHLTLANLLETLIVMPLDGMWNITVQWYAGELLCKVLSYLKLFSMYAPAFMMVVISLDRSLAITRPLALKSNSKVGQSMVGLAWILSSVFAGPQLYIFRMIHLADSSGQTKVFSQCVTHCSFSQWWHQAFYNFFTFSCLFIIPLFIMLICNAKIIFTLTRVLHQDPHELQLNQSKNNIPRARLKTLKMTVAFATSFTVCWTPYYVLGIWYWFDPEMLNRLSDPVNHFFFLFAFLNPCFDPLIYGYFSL
In short: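 Compounds dissolved in DMSO are pin-transferred onto dye-loaded GnRHR-HEK293 cells, which were seeded 18 h before at 37 C/5% CO2. Calcium signal is read as fluorescence intensity at 1 s intervals for 3 min.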

[4] = biological target: KiSS-1 receptor (Homo sapiens) (UniProt Q969F8); assay: Human kisspeptin (KISS1R) small molecule agonists, calcium flux assay in KISS1R-HEK293 cells (AID 1920064; active = well fitted curve in the direction sought with a large enough effect in the repeat runs; an effect the other way counts as inactive or inconclusive)
KiSS-1 receptor (Homo sapiens), sequence (Q969F8 whole entry, looked up): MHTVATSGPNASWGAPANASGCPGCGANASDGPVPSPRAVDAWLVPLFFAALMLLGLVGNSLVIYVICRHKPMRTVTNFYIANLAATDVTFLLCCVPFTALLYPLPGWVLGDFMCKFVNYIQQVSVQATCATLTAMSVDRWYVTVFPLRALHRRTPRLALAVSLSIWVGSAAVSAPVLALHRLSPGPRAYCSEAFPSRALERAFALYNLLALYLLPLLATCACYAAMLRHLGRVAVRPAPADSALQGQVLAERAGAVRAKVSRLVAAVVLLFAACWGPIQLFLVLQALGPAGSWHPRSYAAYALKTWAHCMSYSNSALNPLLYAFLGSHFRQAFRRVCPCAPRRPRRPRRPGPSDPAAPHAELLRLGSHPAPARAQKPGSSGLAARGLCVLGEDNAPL
In short: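 Cell line: HEK293, stable human KISS1R. Dye loading 1 h at 37 C after 18 h culture. Read: kinetic fluorescence, 480/540 nm, 3 min at 1 s intervals.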

[5] = G protein-coupled receptor (GPCR) small molecule agonists, calcium flux assay: HEK293 wild type cell line counter screen (AID 1920065)
In short: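 Tox21 10K compounds, 15 concentrations each in triplicate, pin-transferred in DMSO onto dye-loaded cells; kinetic read at 480/540 nm for 3 min, 1 s intervals.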

[6] = p53 small molecule agonists, cell-based qHTS assay with human liver microsomes (AID 1963577);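 note: p53 response element beta-lactamase reporter cells with liver microsomes plus NADPH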
In short: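 In this qHTS, p53 response-element beta-lactamase cells receive test compound together with a microsome/NADPH activating system (0.5 mg/mL final each) and are incubated 16 h at 37 C before LiveBLAzer fluorescence detection.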

[7] = p53 small molecule agonists, cell-based qHTS assay with rat liver microsomes (AID 1963578)
In short: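 Agonist mode in p53RE-bla reporter cells, with compounds co-incubated 16 h at 37 C alongside 0.5 mg/mL rat liver microsomes and 0.5 mg/mL NADPH (final), followed by a 2 h LiveBLAzer detection step.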

[8] = p53 small molecule agonists, cell-based qHTS assay with human liver microsomes: qHTS cell viability counter screen (AID 1963579); note: nearly all actives have a fitted effect of over 45% in size
In short: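 Metabolically activated exposure: compounds, human liver microsomes and NADPH (0.5 mg/mL final apiece) were added to p53RE-bla cells seeded 5 h earlier, left 16 h at 37 C, and then assessed for viability by CellTiter-Glo luminescence.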

[9] = p53 small molecule agonists, cell-based qHTS assay with rat liver microsomes: qHTS cell viability counter screen (AID 1963580); note: nearly all actives have a fitted effect of over 45% in size
In short: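 Cytotoxicity counter screen: intracellular ATP read by CellTiter-Glo luminescence in the p53 reporter wells. HCT-116 p53RE-bla cells were treated for 16 h at 37 C alongside rat liver microsomes and NADPH, each 0.5 mg/mL final.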

[10] = p53 small molecule agonists, cell-based qHTS assay: qHTS cell viability counter screen (AID 1963581); note: nearly all actives have a fitted effect of over 45% in size
In short: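 ATP content measured by luminescence in HCT-116 p53RE-bla cells treated 16 h at 37 C, same wells as the reporter screen.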

[11] = p53 small molecule agonists, cell-based qHTS assay (AID 1963582; active = well fitted activation curve with a large enough effect in the signal ratio in the repeat runs, not every such curve was filed as active; the % refers to the signal ratio)
In short: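 16 h compound exposure (37 C) of p53 response element–bla cells, preceded by 5 h recovery at 37 C/5% CO2; read-out via LiveBLAzer B/G FRET substrate, 2 h RT, fluorescence intensity.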

[12] = biological target: 5-hydroxytryptamine receptor 2A (Homo sapiens) (UniProt P28223); assay: 5-hydroxytryptamine receptor 2A (HTR2A) small molecule antagonists, cell-based qHTS assay (AID 1963586); note: nearly all actives have a fitted effect of over 45% in size
5-hydroxytryptamine receptor 2A (Homo sapiens), sequence (P28223 whole entry, looked up): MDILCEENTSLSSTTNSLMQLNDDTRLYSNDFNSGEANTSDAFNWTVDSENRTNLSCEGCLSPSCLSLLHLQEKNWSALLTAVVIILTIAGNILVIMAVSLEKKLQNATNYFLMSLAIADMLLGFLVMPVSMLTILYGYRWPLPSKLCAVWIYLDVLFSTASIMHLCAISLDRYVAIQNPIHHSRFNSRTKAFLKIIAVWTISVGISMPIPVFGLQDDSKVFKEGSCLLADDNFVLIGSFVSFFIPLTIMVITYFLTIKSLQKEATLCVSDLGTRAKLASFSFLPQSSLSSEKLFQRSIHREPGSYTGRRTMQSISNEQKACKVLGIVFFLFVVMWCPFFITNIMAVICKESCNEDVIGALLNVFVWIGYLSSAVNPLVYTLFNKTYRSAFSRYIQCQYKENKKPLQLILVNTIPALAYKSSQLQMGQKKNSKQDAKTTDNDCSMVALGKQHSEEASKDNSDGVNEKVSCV
In short: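 CHO cells stably expressing human HTR2A were plated for 18 h at 37 C, then loaded with calcium dye for 1 h. Compounds were preincubated 5 min at room temperature before DOI (4 nM solution) was added. Kinetic fluorescence was read for 3 min.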

[13] = biological target: 5-hydroxytryptamine receptor 2A (Homo sapiens) (UniProt P28223); assay: 5-hydroxytryptamine receptor 2A (HTR2A) small molecule agonists, cell-based qHTS assay (AID 1963587); note: nearly all actives have a fitted effect of over 30% in size
In short: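 Kinetic calcium-flux fluorescence (2 min, 1 sec intervals) after compound addition in agonist mode. HTR2A-CHO cells were cultured 18 h, then dye-loaded 1 h at 37 C.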

[14] = biological target: Muscarinic acetylcholine receptor M1 (Homo sapiens) (UniProt P11229); assay: Cholinergic receptor muscarinic 1 (CHRM1) small molecule antagonists, cell-based qHTS assay (AID 1963588); note: nearly all actives have a fitted effect of over 40% in size
Muscarinic acetylcholine receptor M1 (Homo sapiens), sequence (P11229 whole entry, looked up): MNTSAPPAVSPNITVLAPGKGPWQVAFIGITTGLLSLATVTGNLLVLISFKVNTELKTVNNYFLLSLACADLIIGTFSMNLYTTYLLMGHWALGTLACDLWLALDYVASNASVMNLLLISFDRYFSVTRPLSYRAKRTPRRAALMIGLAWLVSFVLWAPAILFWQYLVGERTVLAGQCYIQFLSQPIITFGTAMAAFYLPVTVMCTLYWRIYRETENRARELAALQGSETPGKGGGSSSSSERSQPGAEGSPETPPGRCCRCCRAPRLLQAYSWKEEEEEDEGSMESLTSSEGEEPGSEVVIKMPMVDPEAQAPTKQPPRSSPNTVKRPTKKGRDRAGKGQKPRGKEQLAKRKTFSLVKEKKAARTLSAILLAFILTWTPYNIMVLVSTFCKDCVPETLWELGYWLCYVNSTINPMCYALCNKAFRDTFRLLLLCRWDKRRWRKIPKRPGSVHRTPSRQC
In short: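 Compounds were tested at 15 concentrations in three independent runs. Dye-loaded CHRM1-CHO cells were exposed 5 min at room temperature before stimulation by acetylcholine added at 50nM. Intracellular calcium was read kinetically on FDSS for 3 min.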

[15] = biological target: Muscarinic acetylcholine receptor M1 (Homo sapiens) (UniProt P11229); assay: Cholinergic receptor muscarinic 1 (CHRM1) small molecule agonists, cell-based qHTS assay (AID 1963589); note: nearly all actives have a fitted effect of over 35% in size
In short: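 Homogeneous fluorescence calcium flux, agonist mode. Human M1-expressing CHO cells; compound dosed at 15 concentrations, three independent runs; signal sampled every 1 sec.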

[16] = cAMP Responsive Elements (CRE) small molecule agonists, cell-based qHTS assay (AID 1963590)
In short: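 HEK 293T cells stably bearing CRE-bla were plated at 2,000 cells per well and rested 18 h. Compounds, positive controls or DMSO were added for 3 h at 37 C. LiveBLAzer B/G substrate was then loaded for 2 h at room temperature.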

[17] = cAMP Responsive Elements (CRE) small molecule antagonists, cell-based qHTS assay (AID 1963591; active = well fitted inhibition curve with a large enough effect in the signal ratio in the repeat runs, not every such curve was filed as active; the % refers to the signal ratio)
In short: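 First, CRE-bla HEK293T cells settled 18 h at 37 C. Next, compound and 0.25 uM final NKH477 were applied for 3 h. Last, LiveBLAzer B/G substrate was loaded for 2 h at room temperature.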

[18] = biological target: Beta-2 adrenergic receptor (Homo sapiens) (UniProt P07550); assay: Adrenergic beta2 receptor (ADRB2) small molecule antagonists, cell-based qHTS assay (AID 1963592); note: series mostly up to about 92 µM; nearly all actives have a fitted effect of over 50% in size
Beta-2 adrenergic receptor (Homo sapiens), sequence (P07550 whole entry, looked up): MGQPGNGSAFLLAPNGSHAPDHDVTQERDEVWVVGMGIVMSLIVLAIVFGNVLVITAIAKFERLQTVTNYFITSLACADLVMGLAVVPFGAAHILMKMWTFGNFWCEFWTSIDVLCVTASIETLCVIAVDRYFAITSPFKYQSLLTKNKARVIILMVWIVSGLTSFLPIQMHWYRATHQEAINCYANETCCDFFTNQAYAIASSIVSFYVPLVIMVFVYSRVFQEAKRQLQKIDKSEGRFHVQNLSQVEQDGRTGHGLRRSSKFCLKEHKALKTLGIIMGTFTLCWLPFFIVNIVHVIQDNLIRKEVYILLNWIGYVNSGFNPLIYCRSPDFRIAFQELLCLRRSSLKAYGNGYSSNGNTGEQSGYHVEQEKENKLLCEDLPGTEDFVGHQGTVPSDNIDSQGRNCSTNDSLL
In short: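 Assay format: CHO-ADRB2 cells, 18-20hr seeding at 37C/5% CO2, then compound plus 1nM isoproterenol agonist mix for 0.5hr RT. Homogeneous time-resolved fluorescence cAMP detection after 1hr, expressed as 665/615 nm ratio.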

[19] = biological target: Beta-2 adrenergic receptor (Homo sapiens) (UniProt P07550); assay: Adrenergic beta2 receptor (ADRB2) small molecule agonists, cell-based qHTS assay (AID 1963593);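 note: CHO cells stably overexpressing human ADRB2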
In short: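 CHO cells stably over-expressing ADRB2 were plated overnight at 37C, then dosed with compounds plus a stimulation mix containing 100uM IBMX and 25uM Ro-20-1724 for 0.5hr at room temperature. cAMP was measured by HTRF competition, 1hr.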

[20] = biological target: D(2) dopamine receptor (Homo sapiens) (UniProt P14416); assay: Dopamine D2 receptor (DRD2) small molecule agonists, cell-based qHTS assay (AID 1963594); note: nearly all actives have a fitted effect of over 35% in size
D(2) dopamine receptor (Homo sapiens), sequence (P14416 whole entry, looked up): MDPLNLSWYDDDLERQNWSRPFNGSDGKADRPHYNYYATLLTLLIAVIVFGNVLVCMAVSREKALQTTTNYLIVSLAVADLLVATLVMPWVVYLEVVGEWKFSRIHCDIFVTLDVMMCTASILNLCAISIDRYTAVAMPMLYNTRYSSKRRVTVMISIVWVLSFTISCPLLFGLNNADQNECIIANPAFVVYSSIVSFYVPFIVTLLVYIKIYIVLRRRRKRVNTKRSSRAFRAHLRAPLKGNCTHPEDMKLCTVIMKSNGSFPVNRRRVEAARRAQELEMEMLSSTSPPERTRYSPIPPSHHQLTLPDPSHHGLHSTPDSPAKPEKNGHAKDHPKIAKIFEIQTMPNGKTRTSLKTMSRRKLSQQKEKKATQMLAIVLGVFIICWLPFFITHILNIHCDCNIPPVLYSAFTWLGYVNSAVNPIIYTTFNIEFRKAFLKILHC
In short: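 cAMP accumulation in DRD2-HEK293 cells measured by HTRF after 1 h detection; compounds added 10 min before NKH477 (200nM […]) forskolin-analogue stimulation, 30 min at room temperature, with Ro20-1724 present at 0.1 mM final.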
% is set by controls: 0 for no effect and ±100 for the full control effect.

COc1cc(C(=O)N2CCOCC2)cc(OC)c1OC
inactive: Potency [1] | Potency [2] | Potency [3] | Potency [4] | Potency [5] | Potency [6] | Potency [7] | Potency [8] | Potency [9] | Potency [10] | Potency [11] | Potency [12] | Potency [13] | Potency [14] | Potency [15] | Potency [16] | Potency [17] | Potency [18] | Potency [19] | Potency [20]

O=C(c1ccccc1)C1(O)CCCCC1
inactive: Potency [1] | Potency [2] | Potency [3] | Potency [4] | Potency [5] | Potency [6] | Potency [7] | Potency [8] | Potency [9] | Potency [10] | Potency [11] | Potency [12] | Potency [13] | Potency [14] | Potency [15] | Potency [16] | Potency [17] | Potency [18] | Potency [19] | Potency [20]

CCCC(=O)OCC(COC(=O)CCC)OC(=O)CCC
inactive: Potency [1] | Potency [2] | Potency [3] | Potency [4] | Potency [5] | Potency [6] | Potency [7] | Potency [8] | Potency [9] | Potency [10] | Potency [11] | Potency [12] | Potency [13] | Potency [14] | Potency [15] | Potency [16] | Potency [17] | Potency [18] | Potency [19] | Potency [20]

COC(/C=C(\C)CCC=C(C)C)OC
inactive: Potency [1] | Potency [2] | Potency [3] | Potency [4] | Potency [5] | Potency [6] | Potency [7] | Potency [8] | Potency [9] | Potency [10] | Potency [11] | Potency [12] | Potency [13] | Potency [14] | Potency [15] | Potency [16] | Potency [17] | Potency [18] | Potency [19] | Potency [20]

O=c1[nH]c(=O)c2cn[nH]c2[nH]1
inactive: Potency [1] | Potency [2] | Potency [3] | Potency [4] | Potency [5] | Potency [6] | Potency [7] | Potency [8] | Potency [9] | Potency [10] | Potency [11] | Potency [12] | Potency [13] | Potency [14] | Potency [15] | Potency [16] | Potency [17] | Potency [18] | Potency [19] | Potency [20]

FC(F)(F)C(Cl)Br (stereo not given)
inactive: Potency [1] | Potency [2] | Potency [3] | Potency [4] | Potency [5] | Potency [6] | Potency [7] | Potency [8] | Potency [9] | Potency [10] | Potency [11] | Potency [12] | Potency [13] | Potency [14] | Potency [15] | Potency [16] | Potency [17] | Potency [18] | Potency [19] | Potency [20]

Cc1cc(C)c(N=Nc2c(O)c(S(=O)(=O)O)cc3cc(S(=O)(=O)O)ccc23)cc1C
inactive: activity change, negative = cytotoxicity [1] -4.24% [at 8.39 µM] | activity, positive = activation [2] -2.39% [at 8.39 µM] | activity change [3] 0.758% [at 5.22 µM, stronger effect = higher value] | activation [4] 0.221% [at 6.97 µM] | activation [5] -0.909% [at 5.23 µM] | activation [6] -0.355% [at 5.99 µM] | activation [7] 0.887% [at 5.99 µM] | activity change, negative = cytotoxicity [8] 0.236% [at 5.99 µM] | activity change, negative = cytotoxicity [9] -1.53% [at 5.99 µM] | activity change, negative = cytotoxicity [10] -0.59% [at 5.99 µM] | activation [11] 0.0696% [at 5.99 µM] | activity, negative = inhibition [12] -22.1% [at 5.62 µM] | activation [13] -1.44% [at 7.02 µM] | activity, negative = inhibition [14] 26.6% [at 5.58 µM] | activation [15] -0.143% [at 6.97 µM] | activation [16] -0.168% [at 8.39 µM] | activity change, negative = inhibition [17] -0.183% [at 8.39 µM] | activity change, negative = inhibition [18] -5.6% [at 8.39 µM] | activation [19] -2.26% [at 8.39 µM] | activation [20] 4.98% [at 8.39 µM]
